Data from PubChem BioAssay AID2111 (National Center for Advancing Translational Sciences (NCATS), 2009).
Calls of active or inactive are those of the source. The call rests on the fitted dose curve; in most records, active means well fitted curve in either direction with a large enough effect; inconclusive means small, poorly fitted or top-dose-only effect; inactive means no such curve, though single readings can be large or run the other way.

molecular target: Lysosomal alpha-glucosidase (Homo sapiens) (UniProt P10253); experiment: Confirmation of Inhibitors and Activators of Human alpha-Glucosidase From Spleen Homogenate Using an Alternate Red Fluorescent Susbtrate; conditions: resorufin-glucoside fluorescence; series mostly up to 62.8 µM; activity change, negative = inhibition: at the top concentration
Text: NIH Chemical Genomics Center [NCGC] NIH Molecular Libraries Probe Production centers Network [MLPCN] MLPCN Grant: 1R03MH084841-01 Assay Submitter (PI): Wei Zheng NCGC Assay Overview: Alpha-glucosidase is responsible for hydrolysis of terminal, non-reducing 1,4-linked alpha-D-glucose residues with release of alpha-D-glucose. It is a lysosomal hydrolase that is required for the degradation of a small percentage (1-3%) of cellular glycogen in human. Deficiency of this enzyme results in glycogen-storage disease type II (GSDII), also referred to as Pompe disease, an autosomal recessive disorder. Structurally normal glycogen is accumulated in lysosomes and cytoplasm in affected patients, primarily in muscle tissues. Excessive glycogen storage within lysosomes may interrupt normal functioning of other organelles and leads to cellular injury. In turn, this leads to enlargement and dysfunction of the entire organ involved (eg, cardiomyopathy and muscle weakness). It has reported that the improper folding and trafficking of alpha-glucosidase resultinged from the genetic mutations may account for a significant number of Pomrope patients. […] We optimized this alpha-glucosidase assay in 1536-well plate format for identifying the novel small molecule inhibitors with the structures other than the sugar analogs in order to develop the new pharmacological chaperones. In particular, this assay is directed towards discovering compounds active in a more natural setting, tissue homogenate, that may have been missed by screens of the purified enzyme under more stringent conditions. This assay attempted to confirm hits from the primary screening using an alternate fluor than the primary screen used.
NCGC Assay Protocol Summary: This is a fluorogenic enzyme assay with Resorufin-alpha-D-glucopyranoside as the substrate and human spleen homogenate containing alpha-glucosidase as the enzyme preparation. Upon hydrolysis of this fluorogenic substrate, the resulting product, resorufin (which excites at 573 nm and emits at 610 nm) can be detected by a fluorescence plate reader. Data were normalized to the controls for basal activity (without enzyme) and 100% activity (with enzyme). The AC50 values were determined from concentration-response data modeled with the standard Hill equation. Assay buffer: 50 mM citric acid (titrated with potassium phosphate to pH 5.0), 0.01% Tween-20 (pH 5.0 is an optimal condition for this enzyme assay) 1536-well assay protocol for the alpha-glucosidase from human spleen homogenate: (1) Add 2 ul/well spleen homogenate (1 ug) (2) Add 23 nL compounds in DMSO solution. The final titration was 0.5 nM to 58 uM. (3) Add 2 ul of substrate (1 mM final) (4) Incubate at 37 C for 40 min (5) Add 2 ul stop solution (1M NaOH and 1M Glycine mixture, pH 10) (6) Detect the assay plate in a ViewLux plate reader (PerkinElmer) with […]. Keywords: Alpha-glucosidase, Pompe Disease, pharmacological chaperone, chaperone therapy, high throughput screening, alpha-glucosidase inhibitor, MLSMR, MLSCN, NIH Roadmap, qHTS and NCGC

Potency, active:
CCCN1CNc2c(c(=O)[nH]c(=S)n2CCc2cccc(Cl)c2Cl)C1 0.891 µM
COc1ccc(CCn2c3c(c(=O)[nH]c2=S)CN(Cc2ccccc2)CN3)cc1OC 7.94 µM
CCCN1CNc2c(c(=O)[nH]c(=S)n2CCc2cc(C)cc(C)c2)C1 4.47 µM
CCCN1CNc2c(c(=O)[nH]c(=S)n2CCc2ccccc2OC)C1 14.1 µM
COc1ccc(CCn2c3c(c(=O)[nH]c2=S)CN(c2ccccc2)CN3)cc1OC 25.1 µM

Activity change, negative = inhibition, inactive:
CC(=O)c1ccc(N2CCN(S(=O)(=O)c3ccc4c(c3)C(=O)OC4)CC2)cc1 9.03%
O=c1[nH]cc(C#Cc2ccccc2)c2ncncc12 -8.47%
CCCN1CNc2c(c(=O)[nH]c(=S)n2CCC(C)(C)C)C1 2.22%
CC(=O)c1ccc(N2CCN(S(=O)(=O)c3ccc4c(c3)CCC(=O)N4)CC2)cc1 9.43%
COc1ccc(CCn2c(=S)[nH]c(=O)c3c(C)cc(C)nc32)cc1OC 5.96%
OCCNc1nc(-c2cccs2)nc2ccccc12 7.11%
